The source of these data is PubChem BioAssay (NCI).

The structures appear in SMILES notation. This is part of a sample that, as a whole, favours compounds with a hit. Of some 79,000 tested, about 15% had one in any assay. Values without a mark were called inactive. Activity calls are given as the source filed them. No stated cut-off is given here; in the data, active means growth inhibition above about 70%; inactive means the rest.

Assay [1] can be described thus: NCI Yeast Anticancer Drug Screen. Data for the rad50 strain (AID 155).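 Further: 0% = growth of vehicle-only cultures of the same strain.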 The note with it: S. cerevisiae rad50 strain growth inhibition; at 50.0 µM; stronger effect = higher value. In a few lines:
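Vehicle-treated cultures provide the reference for the growth inhibition reported for compound-exposed, repair-deficient yeast.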

Assay [2] can be described thus: NCI Yeast Anticancer Drug Screen. Data for the mec2-1 strain (AID 157). The note with it: S. cerevisiae mec2-1 strain, at 50.0 µM, stronger effect = higher value. In a few lines: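 Compounds were applied to mec2-1 yeast cells. Their growth was then compared with that of vehicle-treated cultures to give growth inhibition.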
A short description of assay [3]: NCI Yeast Anticancer Drug Screen. Data for the sgs1 mgt1 strain (AID 161).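 Further: 0% = growth of cultures given vehicle only.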 The note with it: S. cerevisiae sgs1 mgt1 strain, at 50.0 µM, stronger effect = higher value. The gist of the method:
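Percent growth inhibition was derived by comparing compound-exposed mutant yeast with vehicle-exposed cultures. The strain carries alterations in DNA damage repair.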

The nature of assay [4]: NCI Yeast Anticancer Drug Screen. Data for the cln2 rad14 strain (AID 165).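 Further: 0% = growth equal to vehicle treated cultures.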 The conditions noted are these: S. cerevisiae cln2 rad14 strain, at 50.0 µM, stronger effect = higher value. The gist of the method: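 Strain: cln2 rad14 yeast, altered in cell cycle control and DNA damage repair. Read-out: growth inhibition vs vehicle.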
Assay [5] in a line: NCI Yeast Anticancer Drug Screen. Data for the bub3 strain (AID 167). The conditions noted are these: S. cerevisiae bub3 mutant strain, at 50.0 µM, stronger effect = higher value. In a few lines:
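Mutant yeast screening strain plus compound; vehicle-treated cultures serve as the 0% inhibition reference.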

A short description of assay [6]: NCI Yeast Anticancer Drug Screen. Data for the mlh1 rad18 strain (AID 175). The conditions noted are these: S. cerevisiae mlh1 rad18 strain growth inhibition; at 50.0 µM; stronger effect = higher value. In a few lines:
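A repair-deficient yeast strain is exposed to test compound, and growth is scored relative to vehicle-treated controls.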

On to `O=c1[nH]cc(CNC2CCCCC2)c(=O)[nH]1`, for which the growth inhibition in assay [1] is 21.5%; in assay [2], -9.35%; in assay [3], 7.65%; in assay [4], -0.2%; in assay [5], 4.6%; in assay [6], 8.2%.

Turning to `c1cncc(CNc2ncn[nH]2)c1`, the growth inhibition in assay [1] is -2.5%; in assay [2] it was 8.3%; in assay [3], -24.1%; in assay [4], -50.3%; in assay [5] it was -24.9%; in assay [6] it was -29.8%.

In the case of `COC(=O)C(C)c1cccc2ccc3ccccc3c12` (stereo not drawn), the growth inhibition in assay [1] is 16.3%; in assay [2] it was -11.7%; in assay [3] it was 16.2%; in assay [4], 9.55%; in assay [5] it was 15.2%; in assay [6], 23.4%.

`O=C(/C=C/C(=O)c1ccc(O)cc1)Oc1ccccc1`: the growth inhibition was 33.1% in assay [1]; -3.75% in assay [2]; 1.1% in assay [3]; -15.3% in assay [4]; 12.9% in assay [5]; 18.1% in assay [6].

With `CC1(c2ccc(-c3ccccc3)cc2)NC(=O)NC1=O` (stereo not drawn), the growth inhibition is 3.55% in assay [1]; 10.3% in assay [2]; 14.9% in assay [3]; -22.5% in assay [4]; -4.85% in assay [5]; -2.3% in assay [6].

Regarding `Cc1cc(C)c(NS(=O)(=O)c2ccc(Cl)cc2)cc1C`, the growth inhibition in assay [1] was 94.5% (active); in assay [2] it was 85.8% (active); in assay [3], 92.2% (active); in assay [4], 70%; in assay [5] it was 87.6% (active); in assay [6], 90.5% (active).

Turning to `C=CC1C(C[C@@H]2c3cc(O)c(O)cc3CCN2C(C)=O)C(C(=O)OC)=CO[C@H]1OC1OC(CO)C(O)C(O)C1O` (stereo partly drawn), the growth inhibition in assay [1] was -1.15%; in assay [2] it was -38.4%; in assay [3], -32.8%; in assay [4], 14.8%; in assay [5], -35%; in assay [6] it was 19.4%.

As to `OCc1ccccc1CO`, the growth inhibition in assay [1] is -19.6%; in assay [2], -15%; in assay [3], -9.25%; in assay [4], 13.3%; in assay [5], -3.75%; in assay [6], 3.15%.

In the case of `Cc1c(/C=N/NC(=O)c2ccc(Cl)cc2)c(=O)n(-c2ccccc2)n1C`, the growth inhibition in assay [1] is -43%; in assay [2], -20.9%; in assay [3], -53.4%; in assay [4], -32.4%; in assay [5] it was -52%; in assay [6] it was -65.2%.

As to `CCC[N+]1([O-])CCOCC1`, the growth inhibition in assay [1] is -8.2%; in assay [2] it was -1.8%; in assay [3] it was -5.55%; in assay [4], 26.4%; in assay [5], 14.3%; in assay [6], -18.1%.

Consider `CC(C)(C)n1nc(C2CC2)cc1NC(=O)Nc1ccc(Cl)cc1`, for which the growth inhibition in assay [1] is -0.55%; in assay [2], -8.25%; in assay [3] it was -8.55%; in assay [4], 8.85%; in assay [5], -2.55%; in assay [6], 2.4%.

For the compound `CC(=O)c1cccc(NC(=O)c2c(Br)c(Br)c(Br)c(Br)c2C(=O)O)c1`, the growth inhibition in assay [1] is -7.25%; in assay [2], -12.6%; in assay [3] it was 2.95%; in assay [4] it was 0.2%; in assay [5], -0.25%; in assay [6], -3.1%.

Consider `Nc1ccc(N)c2cc(S(=O)(=O)O)ccc12`, for which the growth inhibition in assay [1] is 3.85%; in assay [2] it was -4.8%; in assay [3], -5.1%; in assay [4], 6.4%; in assay [5] it was -16.2%; in assay [6], 7.9%.

Consider `O=[N+]([O-])c1ccccc1S(=O)NCc1c(Cl)cccc1Cl` (stereo not drawn), for which the growth inhibition is 14.1% in assay [1]; 13.3% in assay [2]; 24.5% in assay [3]; 22.5% in assay [4]; 5.2% in assay [5]; 24.5% in assay [6].

In the case of `C[C@]12CC[C@@H]3c4ccc(O)cc4CC[C@H]3[C@@H]1CC[C@@H]2OC(=O)CCc1ccccc1`, the growth inhibition is 35.1% in assay [1]; 9.8% in assay [2]; 26.3% in assay [3]; 28.5% in assay [4]; -2.4% in assay [5]; 31.1% in assay [6].

Regarding `CCOc1ccc(C=O)cc1OCC`, the growth inhibition in assay [1] is 0.15%; in assay [2], -25.4%; in assay [3], -9.3%; in assay [4], -15.8%; in assay [5], -2.7%; in assay [6], -10.3%.

In the case of `C1=Cc2c3c(c4c(c2C1)C=CC4)C=CC3`, the growth inhibition in assay [1] is -1.95%; in assay [2], -8.1%; in assay [3] it was -1.2%; in assay [4] it was -2.3%; in assay [5], -1.15%; in assay [6], 6.3%.

Consider `CCc1c(Cc2[nH]c(C=O)c(C)c2CC)[nH]c(C=O)c1C`, for which the growth inhibition in assay [1] is 6.85%; in assay [2] it was -11.9%; in assay [3], 11.2%; in assay [4], -1.05%; in assay [5] it was 5.45%; in assay [6] it was 3.8%.

`O=C(NC(CCS(=O)(=O)n1ccnc1)C(=O)OCc1ccccc1)OCc1ccccc1` (stereo not drawn): the growth inhibition in assay [1] was 12.7%; in assay [2] it was -4.95%; in assay [3], -18.2%; in assay [4] it was 11.2%; in assay [5], -4.7%; in assay [6], 1.6%.

Take `O=C(Nc1ccc(N=Nc2ccccc2)cc1)c1ccc(Cl)cc1`: the growth inhibition in assay [1] was -11.1%; in assay [2] it was 2.3%; in assay [3], 12.1%; in assay [4], -60.1%; in assay [5], 2.35%; in assay [6] it was -7.95%.

For `COc1cc(C)cc2c(-c3c(O)cc(O)c4c3CC(C)N[C@H]4C)cc(-c3cc(-c4c(O)cc(O)c5c4CC(C)N[C@H]5C)c4cc(C)cc(OC)c4c3O)c(O)c12` (stereo partly drawn), the growth inhibition in assay [1] is 15.2%; in assay [2], -20.4%; in assay [3], 7.9%; in assay [4] it was 18.9%; in assay [5] it was -13.9%; in assay [6], 16.5%.

Take `Cc1cc(=O)[nH]c2c(C)cc(Cl)cc12`: the growth inhibition in assay [1] is 9.95%; in assay [2], -5.25%; in assay [3], 14.9%; in assay [4], 17.1%; in assay [5], -18.4%; in assay [6], 1.65%.

On to `C=C1c2cc3c(cc2CC12Cc1cc4c(cc1C2=O)CCC4)CCC3` (stereo not drawn), for which the growth inhibition in assay [1] was 20.2%; in assay [2] it was 22%; in assay [3], 11.3%; in assay [4], 24.1%; in assay [5], 46.8%; in assay [6], 16%.

On to `COC(=O)/C=C/c1cc2c(cc1-c1c(C(=O)O)cc(OC)c(OC)c1OC)OCO2`, for which the growth inhibition in assay [1] is -11.2%; in assay [2], -0.55%; in assay [3], -18.8%; in assay [4], -3.4%; in assay [5] it was -28.4%; in assay [6] it was -8.05%.

Turning to `Cc1cc(C(=O)C(C(c2ccccc2)N2CCOCC2)N2CCOCC2)ccc1Cl` (stereo not drawn), the growth inhibition is 4.6% in assay [1]; 7.15% in assay [2]; 12.8% in assay [3]; -1.35% in assay [4]; 10.8% in assay [5]; 26.9% in assay [6].

Turning to `Nc1c(N=Nc2ccc(S(=O)(=O)Nc3cnccn3)cc2)cc(S(=O)(=O)O)c2ccccc12`, the growth inhibition in assay [1] was 10.6%; in assay [2] it was -2.45%; in assay [3], 8.3%; in assay [4] it was 5.9%; in assay [5] it was 9.8%; in assay [6] it was 26.6%.

As for `CC1CC(=O)C(CCC#N)=C(O)C1` (stereo not drawn), the growth inhibition is 4.85% in assay [1]; -14.2% in assay [2]; -8.15% in assay [3]; -9.9% in assay [4]; 5.55% in assay [5]; 4.95% in assay [6].

Turning to `CC1(C)Nc2cc3c(cc2-n2cccc21)oc1ccccc13`, the growth inhibition was 17.3% in assay [1]; -3.55% in assay [2]; 39.5% in assay [3]; 45.6% in assay [4]; 30.4% in assay [5]; 27.4% in assay [6].

As to `FC1(F)SC2CCCCCCCCCCC2C1(F)F` (stereo not drawn), the growth inhibition was -42.6% in assay [1]; -15.3% in assay [2]; -20.4% in assay [3]; -18.7% in assay [4]; 29.1% in assay [5]; 2.05% in assay [6].

For `COc1cc(OC)cc(C(NC(C)=O)NC(C)=O)c1`, the growth inhibition in assay [1] was 5.45%; in assay [2], 2.55%; in assay [3], 7.7%; in assay [4], -31.2%; in assay [5], 1.5%; in assay [6], 17.1%.

For `O=C(OCCCCCCCCOC(=O)c1ccc([N+](=O)[O-])cc1)c1ccc([N+](=O)[O-])cc1`, the growth inhibition in assay [1] was 14.6%; in assay [2] it was 2.15%; in assay [3], 12.2%; in assay [4] it was 4.1%; in assay [5], -5.4%; in assay [6] it was 5.9%.

Regarding `NC(=O)c1cc(Cl)c(N)c(Cl)c1`, the growth inhibition is 8.2% in assay [1]; -7.65% in assay [2]; -11.6% in assay [3]; -5.25% in assay [4]; -12.4% in assay [5]; -11.8% in assay [6].

With `Cc1cccc(C(N)=S)n1`, the growth inhibition in assay [1] was 14.9%; in assay [2] it was 7.5%; in assay [3] it was 11.1%; in assay [4], 23.9%; in assay [5] it was 18.8%; in assay [6] it was 22.5%.
